Source: PubChem BioAssay
The sample as a whole holds a higher share of hits than the screen did.
IDE exosite inh – displaces the probe from the exo-site of human IDE; 17,000 compounds, 6.3% hits; purified IDE, FL-6b probe fluorescence polarization; stronger effect = lower value; z-score at 20 µM; P14735; AID 1259349;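 active = z-score of -3 or lower, meaning strong loss of probe binding signal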;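 also: His-tagged human IDE residues 42-1019 made in E. coli with 30 nM FL-6b probe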
Target sequence (P14735 42-1019 limits assumed): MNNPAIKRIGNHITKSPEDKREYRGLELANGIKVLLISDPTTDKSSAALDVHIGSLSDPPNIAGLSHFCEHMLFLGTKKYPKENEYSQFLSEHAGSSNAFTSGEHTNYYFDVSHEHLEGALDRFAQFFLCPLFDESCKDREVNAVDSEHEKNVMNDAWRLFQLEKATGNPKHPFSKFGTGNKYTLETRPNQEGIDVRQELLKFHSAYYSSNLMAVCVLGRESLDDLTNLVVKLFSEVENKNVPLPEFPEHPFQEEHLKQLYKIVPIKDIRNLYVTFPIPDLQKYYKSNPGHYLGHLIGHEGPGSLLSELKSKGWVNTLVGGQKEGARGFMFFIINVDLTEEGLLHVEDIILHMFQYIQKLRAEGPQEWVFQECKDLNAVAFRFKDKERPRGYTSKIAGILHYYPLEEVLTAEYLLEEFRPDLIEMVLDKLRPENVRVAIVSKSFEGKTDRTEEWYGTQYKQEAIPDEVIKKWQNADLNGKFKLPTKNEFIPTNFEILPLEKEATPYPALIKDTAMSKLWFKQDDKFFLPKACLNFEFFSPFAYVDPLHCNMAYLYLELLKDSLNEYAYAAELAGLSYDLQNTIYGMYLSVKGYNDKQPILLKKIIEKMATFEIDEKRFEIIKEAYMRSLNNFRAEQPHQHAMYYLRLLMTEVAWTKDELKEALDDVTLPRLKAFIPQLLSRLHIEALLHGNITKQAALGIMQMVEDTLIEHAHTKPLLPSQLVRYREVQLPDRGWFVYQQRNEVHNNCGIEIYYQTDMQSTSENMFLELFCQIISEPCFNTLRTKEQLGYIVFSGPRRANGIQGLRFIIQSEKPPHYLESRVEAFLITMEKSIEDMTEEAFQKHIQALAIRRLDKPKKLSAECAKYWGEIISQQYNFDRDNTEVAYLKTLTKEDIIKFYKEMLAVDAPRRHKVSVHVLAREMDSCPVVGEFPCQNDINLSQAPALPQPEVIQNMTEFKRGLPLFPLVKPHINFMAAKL
Active calls of the source: *.

For CCC(=O)N1CCCCN2[C@@H](CO)[C@@H](c3ccc(-c4ccc(F)cc4)cc3)[C@@H]2C1 the results were IDE exosite inh 0.525.
Screening OC[C@H]1[C@@H](c2ccc(-c3ccccc3)cc2)[C@@H]2CN(Cc3ccccn3)CCCCN12 returned IDE exosite inh 1.29.
`CC(C)(O)C#Cc1ccc([C@H]2[C@@H](CO)N3CCCCN(C(=O)c4cccnc4)C[C@@H]23)cc1` gave IDE exosite inh 1.09.
For COc1cccc(-c2ccc([C@@H]3[C@H](CO)N4C(=O)CN(C(=O)c5ccncc5)C[C@@H]34)cc2)c1 the results were IDE exosite inh -1.8.
CS(=O)(=O)N1[C@H](C#N)[C@H](c2ccccc2-c2ccccc2)[C@H]1CO was read as IDE exosite inh 3.17.
For CN(C)C(=O)c1ccc(-c2ccc(C3[C@@H]4CNC[C@H]3N4)cc2)cc1 (some centres not stated) the results were IDE exosite inh 1.84.
O=C(C1CCOCC1)N1C[C@@H]2[C@H](c3ccccc31)[C@H](CO)N2C(=O)Cc1ccccn1 was read as IDE exosite inh 1.42.
O=C(CN1CCOCC1)N1CCCCN2[C@H](CO)[C@H](c3ccc(C#Cc4ccccc4F)cc3)[C@@H]2C1 was read as IDE exosite inh -5.02*.
`CCC(=O)N1C[C@H](O)COC[C@@H]2O[C@@H](CC(=O)NC)CC[C@H]21` gave IDE exosite inh 0.412.
Screening CC(C)NC(=O)N1CCCCN2[C@H](CO)[C@@H](c3ccc(C#Cc4ccccc4F)cc3)[C@H]2C1 returned IDE exosite inh -10.4*.
`COc1cccc(C#Cc2ccc([C@H]3[C@H](CO)N4C(=O)CN(C(=O)c5ccccc5)C[C@@H]34)cc2)c1` gave IDE exosite inh -2.2.
Screening CCCC(=O)N1CC2(C1)CN(CC1CC1)[C@@H](CO)c1[nH]c3cc(OC)ccc3c12 returned IDE exosite inh -1.28.
`O=C1N[C@@H](c2ccccc2)COCc2cnnn2CC[C@H]1Cc1ccc(C(F)(F)F)cc1` gave IDE exosite inh 0.665.
For CN1C(=O)c2cc(NC(=O)c3cccc(Cl)c3)ccc2OC[C@H]2O[C@@H](CC(=O)NC3CCCCC3)CC[C@H]21 the results were IDE exosite inh 1.19.
For O=C(Nc1ccccc1F)N1CCCCN2[C@H](CO)[C@H](c3ccc(-c4cccnc4)cc3)[C@H]2C1 the results were IDE exosite inh -0.404.
For COc1cccc(-c2ccc([C@@H]3[C@@H](CO)N4CCCCN(S(=O)(=O)c5cn(C)cn5)C[C@H]34)cc2)c1 the results were IDE exosite inh 1.39.
Cc1noc(C)c1S(=O)(=O)Nc1ccc2c(c1)C(=O)N([C@H](C)CO)C[C@H](C)[C@@H](CN(C)C(=O)Nc1cccc3ccccc13)OCCCC[C@H](C)O2 was read as IDE exosite inh 0.00421.
Screening O=S(=O)(NC[C@@H]1N[C@H](CO)[C@@H]1c1ccc(C2=CCCC2)cc1)c1ccccc1 returned IDE exosite inh 7.15.
Screening Cc1ccccc1-c1ccc(C2[C@H]3CNC[C@@H]2N3S(=O)(=O)Cc2ccccc2)cc1 (some centres not stated) returned IDE exosite inh -7.28*.
O=C(c1ccncc1)N1CC(=O)N2[C@H](C1)[C@@H](c1ccc(/C=C/c3ccccc3)cc1)[C@@H]2CO was read as IDE exosite inh -5.98*.
`OC[C@H]1[C@H](c2ccc(-c3ccccc3)cc2)[C@@H]2CN(Cc3cncnc3)CCCCN12` gave IDE exosite inh 0.387.
`O=C(C1CCC1)N1CC(=O)N2[C@H](CO)[C@H](c3ccc(-c4cccnc4)cc3)[C@@H]2C1` gave IDE exosite inh 1.39.
`COc1ccccc1-c1ccc([C@H]2[C@@H](C#N)N(C(=O)C3CC3)[C@@H]2CO)cc1` gave IDE exosite inh -3.17*.
For O=C(C1CC1)N1C[C@H]2[C@@H](c3ccccc31)[C@H](CO)N2C(=O)c1ccccc1 the results were IDE exosite inh 2.34.
For CN1[C@H](C(=O)Nc2nccs2)[C@@H](CO)[C@@H]2Cn3c(ccc(-c4ccccc4F)c3=O)[C@@H]21 the results were IDE exosite inh 0.365.
Screening COc1ccc(C#Cc2ccc([C@@H]3[C@H]4CN(C(=O)Nc5ccccc5F)CCCCN4[C@H]3CO)cc2)cc1 returned IDE exosite inh 0.863.
COc1cccc(-c2ccc([C@H]3[C@@H](CO)N4CCCCN(C(=O)c5ccc6c(c5)OCO6)C[C@H]34)cc2)c1 was read as IDE exosite inh -2.66.
CCC(=O)N1[C@H](CO)[C@H](c2ccc(-c3ccncc3)cc2)[C@@H]1CN(C)C(C)=O was read as IDE exosite inh 0.193.
`CCC(=O)N1[C@@H]2CN(S(=O)(=O)c3ccc(F)cc3)c3ccccc3[C@@H]2[C@@H]1CO` gave IDE exosite inh 3.39.
For CN(C)CC#Cc1ccc([C@H]2[C@H](CO)N3C(=O)CN(C(=O)c4ccc(F)cc4)C[C@@H]23)cc1 the results were IDE exosite inh 0.565.
Screening OC[C@H]1[C@H](c2ccc(-c3ccccc3)cc2)[C@H]2CN(Cc3cncnc3)CCCCN21 returned IDE exosite inh 0.904.
For COCC(=O)N1CC(=O)N2[C@H](CO)[C@@H](c3ccc(C#Cc4cccc(OC)c4)cc3)[C@@H]2C1 the results were IDE exosite inh -4.46*.
Screening CC(=O)N1[C@H](CO)[C@H](c2ccccc2)[C@@H]1CN(C(=O)c1ccccc1F)C(C)C returned IDE exosite inh -0.734.
`COc1ccccc1CNC(=O)C[C@@H]1C=C[C@@H](NC(=O)CC2CC2)[C@H](CO)O1` gave IDE exosite inh 1.1.
Screening OC[C@H]1[C@@H](c2ccc(-c3ccccc3)cc2)[C@@H]2CN(Cc3cncnc3)CCCCN12 returned IDE exosite inh -1.1.
Screening O=C(C1CCCCC1)N1CC(=O)N2[C@H](CO)[C@H](c3ccc(-c4cccnc4)cc3)[C@H]2C1 returned IDE exosite inh -4.75*.
Screening O=C(Cc1ccccc1)N1CC(=O)N2[C@H](C1)[C@@H](c1ccc(C#Cc3ccccc3)cc1)[C@@H]2CO returned IDE exosite inh -2.85.
For COc1ccc(-c2ccc([C@@H]3[C@@H](CO)N4C(=O)CN(C(=O)C5CCC5)C[C@@H]34)cc2)cc1 the results were IDE exosite inh 2.35.
Screening Cn1cnc(S(=O)(=O)N2CCCCN3[C@@H](CO)[C@H](c4ccc(C#CC5CCCC5)cc4)[C@@H]3C2)c1 returned IDE exosite inh 3.29.
O=C(CC1CC1)N1CC(=O)N2[C@H](C1)[C@@H](c1ccc(C#Cc3ccccc3)cc1)[C@@H]2CO was read as IDE exosite inh -8.5*.
`COc1cccc(-c2ccc([C@H]3[C@H]4CN(C(=O)C5CCC5)CC(=O)N4[C@H]3CO)cc2)c1` gave IDE exosite inh -5.75*.
`COCC(=O)N1CC(=O)N2[C@@H](CO)[C@H](c3ccc(C#Cc4cccnc4)cc3)[C@@H]2C1` gave IDE exosite inh 1.09.
C[C@H]1CN([C@@H](C)CO)C(=O)CCCn2cc(nn2)CO[C@H]1CN(C)C(=O)c1ccc(N2CCN(C)CC2)cc1 was read as IDE exosite inh -0.664.
O=C(Nc1ccc(C(F)(F)F)cc1)N1[C@@H]2CNC[C@H]1C2c1ccc(-c2ccccc2F)cc1 (some centres not stated) was read as IDE exosite inh 0.598.
For COCC(=O)N1CCCCN2[C@H](C1)[C@H](c1ccc(-c3ccc(C)cc3)cc1)[C@@H]2CO the results were IDE exosite inh 1.13.
